In PubChem BioAssay (NCATS):
Inconclusive results are not listed. Activity calls are given as the source filed them. Unless noted, calls follow the shape of the dose curve; as a rule, active = well fitted curve in either direction with a large enough effect (not every such curve was filed as active); inconclusive = small, poorly fitted or top-dose-only effect, or another doubt; inactive = flat fitted curve, though single readings scatter.

Columns and labels:
[1] = target: Lysosomal acid glucosylceramidase (Homo sapiens) (UniProt P04062); test: Glucocerebrosidase-p2 (AID 348; in the data active = potency below about 10 µM; also: potency is read from the fitted curve at half-maximal effect); settings: purified GBA, blue fluorogenic substrate, 40 min
Procedure, shortened: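 Compounds titrated from 0.6 nM upwards against 0.2 nM enzyme in pH 5.9 citric acid/KH2PO4, taurocholate, tween-20; blue fluorogenic substrate 80 uM, 40 min room temperature, stopped and read Ex 365/Em 440 for AC50.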

[2] = AP1 Signaling Pathway (AID 357); settings: ME-180 AP-1-bla reporter, EGF-induced, beta-lactamase ratio, 5 h; at 7.69 µM (top of the series) unless noted; also: % is scaled to controls: 0 for no effect and ±100 for the full control effect
Procedure, shortened: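 AP-1-bla ME-180 cells with beta-lactamase reporter under AP-1 response element, stimulated with EC50 EGF; compounds titrated, 5 hours at 37 degrees Celsius. CCF4 read at 460/530 nm ratio; positive and negative modulators judged by AC50.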

[3] = target: Cytochrome P450 1A2 (Homo sapiens) (UniProt P05177); test: p450-cyp1a2 (AID 410; calls by dose curve; also: potency is read from the fitted curve at half-maximal effect;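 as to activity change, negative = inhibition: -100% = full effect of reference inhibitor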); settings: recombinant CYP1A2, luciferin-ME demethylation, luminescence; series mostly up to 57 µM
Procedure, shortened: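 Inhibition was calculated relative to 57 uM furafylline (full inhibition). The reaction used human CYP1A2 at 20nM with Luciferin-ME at its Km, 100uM, driven by an NADPH-regenerating system for 60 min at room temperature.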

[4] = NFAT Signaling Pathway (AID 444); settings: Jurkat NFAT-bla M1, carbachol, beta-lactamase ratio, 5 h; at 7.69 µM (top of the series) unless noted;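 also: carbachol stimulus at about its EC50 of 1 µM final; % is scaled to controls: 0 for no effect and ±100 for the full control effect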
Procedure, shortened: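 Jurkat cells carrying an NFAT-driven β-lactamase reporter and co-transfected muscarinic M1 receptor were treated with compound plus carbachol (1 uM final, an EC50 level) for 5 h at 37 °C. CCF4 loading followed for 1 h at RT; 460/530 nm ratio gave %activity.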

[5] = Stat Signaling Pathway (AID 446); settings: ME-180 SIE beta-lactamase reporter, IL-6 stimulated, 5 h; at 7.69 µM (top of the series) unless noted;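 also: ME-180 cervical cancer cells given 40 pM IL-6 alongside compound; SIE-controlled beta-lactamase reporter measured as 460/530 nm FRET emission ratio; % is scaled to controls: 0 for no effect and ±100 for the full control effect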
Procedure, shortened: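 Screening format detects activators and inhibitors alike: ME-180 SIE-bla cells stimulated at 40 pM IL-6 for 5 hrs with compound, then dual-emission beta-lactamase read at 405 nm excitation.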

[6] = target: Glucocorticoid receptor (Homo sapiens) (UniProt P04150); test: GR-EFC Redistribution (AID 451; calls by dose curve; also: potency is read from the fitted curve at half-maximal effect); settings: CHO-K1 GR-EFC translocation, beta-gal luminescence, 2 h
Procedure, shortened: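 CHO-K1 cells stably expressing nuclear-localized β-gal enzyme acceptor and GR fused C-terminally to the enzyme donor fragment; ligand-driven nuclear translocation restores β-gal by complementation. Compounds titrated up to 46 uM final, 2 h at 37 °C; luminescence read.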

[7] = target: Mitogen-activated protein kinase 10 (Mus musculus) (UniProt Q61831); test: JNK3 AlphaScreen Assay (AID 530); settings: JNK3 lysate, c-Jun phosphorylation; series mostly up to 57.1 µM;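 also: kinase came from lysate of stimulated human HepG2 cells; signal reports phosphorylation of biotinylated GST-cJun 1-79 at Ser73 with 10 µM ATP; % is scaled to controls: 0 for no effect and ±100 for the full control effect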
Procedure, shortened: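 JNK3 came from HepG2 lysates pre-activated with IL-1beta and TNF-alpha and phosphorylated biotinylated GST-cJun (1-79) at 10 uM ATP, pH 7.6, room temperature. Compounds were titrated. AlphaScreen signal used anti-phospho-cJun (Ser73) antibody.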

[8] = target: 3',5'-cyclic-AMP phosphodiesterase 4B (Homo sapiens) (UniProt Q07343); test: qHTS Assay for Inhibitors of PDE-IV (AID 607; active = well fitted activation curve with a large enough effect in the main read-out, with a control signal flat, not every such curve was filed as active; also: % of control where 0% means no effect); settings: HEK293 ACTOne CNG channel cells, membrane potential fluorescence; series mostly up to 22.9 µM
Procedure, shortened: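 The readout is membrane depolarisation from a cAMP-sensing CNG channel, detected with a potential dye at ex 535/em 590. Cells were HEK293-derived (endogenous PDE-IV) at 1000 cells/well, titrated up to 22.9 uM final.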

[9] = target: Cytochrome P450 3A4 (Homo sapiens) (UniProt P08684); test: qHTS Assay for Activators of Cytochrome P450 3A4 (AID 885; active = well fitted curve in the direction sought with a large enough effect; an effect the other way counts as inactive or inconclusive; also: nearly all actives have a fitted effect of over 65% in size; also: potency is read from the fitted curve at half-maximal effect); settings: recombinant CYP3A4, Luciferin-PPXE luminescence, 60 min; series mostly up to 57.1 µM
Procedure, shortened: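 Steps: enzyme/substrate mix dispensed; compound added, 10 min RT; NADPH regeneration solution added, 60 min RT; luciferin detection buffer stops reaction; 20 min later luminescence measured.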

[10] = qHTS Assay for Lipid Storage Modulators (AID 1519; calls by dose curve); settings: Drosophila S3 cells, BODIPY lipid droplet/cell ratio, laser cytometry, cells loaded with oleic acid; for activity change, negative = inhibition: at 57.5 µM (top of the series)
Procedure, shortened: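 Cells seeded at 5,000 per well were treated with compounds over a concentration series and loaded with oleic acid (400 uM, as added). Lipid droplet fluorescence (488 nm excitation, 500-530 nm channel) was read by laser-scanning cytometry and normalized to 20 uM Triacsin C.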

[11] = Primary qHTS for small molecule stabilizers of the endoplasmic reticulum resident proteome: Secreted ER Calcium Modulated Protein (SERCaMP) assay (AID 1508630; active = well fitted curve in the direction sought with a large enough effect; an effect the other way counts as inactive or inconclusive; also: % is scaled to controls: 0 for no effect and ±100 for the full control effect); settings: SH-SY5Y GLuc-SERCaMP (Gaussia luciferase released on ER calcium loss) secretion, thapsigargin, luminescence; series mostly up to 38.4 µM
Procedure, shortened: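 GLuc-SERCaMP-expressing SH-SY5Y cells, pretreated 16 h with compound, are challenged with thapsigargin to empty ER calcium stores; after 4 h, coelenterazine is added directly to the medium and luminescence is imaged.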

[12] = target: Cytochrome P450 3A4 (Homo sapiens) (UniProt P08684); test: qHTS Assay for Inhibitors and Substrates of Cytochrome P450 3A4 (AID 884; active = well fitted curve in the direction sought with a large enough effect; an effect the other way counts as inactive or inconclusive; also: potency is read from the fitted curve at half-maximal effect; nearly all actives have a fitted effect of over 50% in size); settings: recombinant CYP3A4, Luciferin-PPXE luminescence; series mostly up to 57.1 µM
Procedure, shortened: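 20 nM human CYP3A4 with 25 uM Luciferin-PPXE (at KM) in 200 mM KPO4, preincubated 10 min with compound; NADPH regeneration started a 60 min RT reaction. Luciferin detected by luminescence, normalized to 57 uM ketoconazole as full inhibition.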

[13] = target: Cytochrome P450 2C19 (Homo sapiens) (UniProt P33261); test: qHTS Assay for Inhibitors and Substrates of Cytochrome P450 2C19 (AID 899; active = well fitted curve in the direction sought with a large enough effect; an effect the other way counts as inactive or inconclusive; also: potency is read from the fitted curve at half-maximal effect; nearly all actives have a fitted effect of over 60% in size); settings: recombinant CYP2C19, luciferin-H EGE luminescence; series mostly up to 57.1 µM
Procedure, shortened: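 In 50mM KPO4, the reaction held 5nM enzyme and KM-level (10uM) Luciferin-H EGE; it ran 60 min at 37C after NADPH regeneration and a 10 min compound preincubation. Luminescence values were scaled to 57uM ketoconazole as complete inhibition.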

[14] = target: Cytochrome P450 2D6 (Homo sapiens) (UniProt P10635); test: qHTS Assay for Inhibitors and Substrates of Cytochrome P450 2D6 (AID 891; active = well fitted curve in the direction sought with a large enough effect; an effect the other way counts as inactive or inconclusive; also: nearly all actives have a fitted effect of over 60% in size; also: potency is read from the fitted curve at half-maximal effect); settings: recombinant CYP2D6, luciferin-ME EGE luminescence; series mostly up to 57.1 µM
Procedure, shortened: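 Human CYP2D6 (5 nM) with 30 uM Luciferin-ME EGE (at Km) in 100 mM KPO4, compound preincubated 10 min, then NADPH regeneration system for 60 min at room temperature. Luciferin read by luminescence; normalized to 1.43 uM quinidine.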

[15] = qHTS Assay for Identification of Small Molecule Agonists for Hypoxia Response Element Signaling Pathway (AID 914; active = well fitted activation curve with a large enough effect in the signal ratio, with a control signal flat, not every such curve was filed as active; the % refers to the signal ratio; also: % of control where 0% means no effect); settings: ME-180 (cervical carcinoma) HRE-bla reporter, beta-lactamase ratio, CoCl2, 17 h; activation: stronger effect = higher value
Procedure, shortened: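 In Opti-MEM containing 0.5% dialyzed FBS and 10 mM HEPES, ME-180 HRE-bla cells received a compound titration and EC50 CoCl2. They were incubated 17 hours, then CCF4-loaded 2.5 hours at room temperature before ratio reading.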

[16] = measured here: cell count channel max response
[17] = measured here: lipid channel max response

Sequence of Lysosomal acid glucosylceramidase (Homo sapiens) (P04062 whole entry, looked up): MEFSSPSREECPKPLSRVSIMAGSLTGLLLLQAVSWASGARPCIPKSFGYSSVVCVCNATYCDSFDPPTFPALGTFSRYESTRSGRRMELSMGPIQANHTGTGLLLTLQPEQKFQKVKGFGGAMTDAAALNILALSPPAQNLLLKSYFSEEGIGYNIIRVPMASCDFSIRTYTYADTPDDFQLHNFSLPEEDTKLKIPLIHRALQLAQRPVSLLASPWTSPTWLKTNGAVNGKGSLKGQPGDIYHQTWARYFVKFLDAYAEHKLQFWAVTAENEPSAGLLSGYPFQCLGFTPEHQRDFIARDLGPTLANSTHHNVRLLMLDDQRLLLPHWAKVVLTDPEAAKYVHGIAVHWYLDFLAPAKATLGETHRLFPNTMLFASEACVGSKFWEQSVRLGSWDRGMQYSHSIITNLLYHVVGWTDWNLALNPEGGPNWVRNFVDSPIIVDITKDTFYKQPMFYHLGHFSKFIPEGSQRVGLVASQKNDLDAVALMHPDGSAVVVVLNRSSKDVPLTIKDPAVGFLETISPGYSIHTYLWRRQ
Sequence of Cytochrome P450 1A2 (Homo sapiens) (P05177 whole entry, looked up): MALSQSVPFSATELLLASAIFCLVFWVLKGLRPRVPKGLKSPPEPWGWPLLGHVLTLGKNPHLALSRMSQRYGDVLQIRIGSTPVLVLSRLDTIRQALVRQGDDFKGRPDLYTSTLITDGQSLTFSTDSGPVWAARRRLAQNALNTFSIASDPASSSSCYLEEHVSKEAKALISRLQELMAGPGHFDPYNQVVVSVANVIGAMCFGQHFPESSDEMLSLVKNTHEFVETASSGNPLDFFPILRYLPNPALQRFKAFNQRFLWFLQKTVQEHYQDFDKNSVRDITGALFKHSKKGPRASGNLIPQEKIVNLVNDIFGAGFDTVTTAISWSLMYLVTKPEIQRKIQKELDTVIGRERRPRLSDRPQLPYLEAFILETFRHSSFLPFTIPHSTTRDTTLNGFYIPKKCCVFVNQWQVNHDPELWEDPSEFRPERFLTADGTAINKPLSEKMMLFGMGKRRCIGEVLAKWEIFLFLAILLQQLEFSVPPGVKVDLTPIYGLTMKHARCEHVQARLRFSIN
Sequence of 3',5'-cyclic-AMP phosphodiesterase 4B (Homo sapiens) (Q07343 whole entry, looked up): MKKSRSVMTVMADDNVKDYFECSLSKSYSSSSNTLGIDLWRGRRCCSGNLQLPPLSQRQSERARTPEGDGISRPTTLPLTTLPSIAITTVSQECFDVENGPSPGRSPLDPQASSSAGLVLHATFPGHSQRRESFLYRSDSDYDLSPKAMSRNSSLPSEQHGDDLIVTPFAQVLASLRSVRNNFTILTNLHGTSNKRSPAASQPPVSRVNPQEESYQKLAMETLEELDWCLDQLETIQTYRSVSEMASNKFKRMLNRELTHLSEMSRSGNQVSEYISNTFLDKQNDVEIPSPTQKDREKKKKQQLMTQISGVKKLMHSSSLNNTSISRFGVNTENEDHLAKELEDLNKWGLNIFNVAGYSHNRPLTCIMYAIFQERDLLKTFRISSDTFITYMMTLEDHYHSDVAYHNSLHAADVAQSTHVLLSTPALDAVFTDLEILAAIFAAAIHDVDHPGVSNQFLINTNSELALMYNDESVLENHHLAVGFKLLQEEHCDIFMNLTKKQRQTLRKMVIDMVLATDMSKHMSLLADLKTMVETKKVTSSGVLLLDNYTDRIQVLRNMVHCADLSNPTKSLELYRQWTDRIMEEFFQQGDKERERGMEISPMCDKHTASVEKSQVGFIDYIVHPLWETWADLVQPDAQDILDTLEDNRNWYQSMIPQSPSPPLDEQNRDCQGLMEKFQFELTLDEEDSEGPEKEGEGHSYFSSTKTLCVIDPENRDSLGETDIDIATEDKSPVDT
Sequence of Glucocorticoid receptor (Homo sapiens) (P04150 whole entry, looked up, the tested form may be a part): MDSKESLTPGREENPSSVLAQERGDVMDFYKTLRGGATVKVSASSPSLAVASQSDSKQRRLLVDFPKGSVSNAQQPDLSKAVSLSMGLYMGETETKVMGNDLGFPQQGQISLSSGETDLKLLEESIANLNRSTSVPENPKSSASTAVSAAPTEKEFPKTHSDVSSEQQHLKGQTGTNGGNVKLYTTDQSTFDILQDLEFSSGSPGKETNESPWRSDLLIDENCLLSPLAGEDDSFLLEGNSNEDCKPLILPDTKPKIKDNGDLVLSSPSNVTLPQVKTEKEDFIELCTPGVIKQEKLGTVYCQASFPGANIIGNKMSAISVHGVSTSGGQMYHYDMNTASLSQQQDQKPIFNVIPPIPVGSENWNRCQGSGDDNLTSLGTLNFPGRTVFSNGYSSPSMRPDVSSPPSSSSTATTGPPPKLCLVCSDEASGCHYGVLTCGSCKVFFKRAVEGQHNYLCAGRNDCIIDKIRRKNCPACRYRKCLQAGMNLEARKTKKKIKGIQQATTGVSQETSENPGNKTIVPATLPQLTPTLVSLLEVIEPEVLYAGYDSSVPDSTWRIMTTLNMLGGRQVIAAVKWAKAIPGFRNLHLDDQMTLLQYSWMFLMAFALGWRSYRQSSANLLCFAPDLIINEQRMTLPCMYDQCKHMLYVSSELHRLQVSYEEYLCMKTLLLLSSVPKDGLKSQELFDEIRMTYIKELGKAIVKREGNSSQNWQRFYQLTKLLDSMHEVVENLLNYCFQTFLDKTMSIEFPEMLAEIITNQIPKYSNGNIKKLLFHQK
Sequence of Cytochrome P450 2D6 (Homo sapiens) (P10635 whole entry, looked up): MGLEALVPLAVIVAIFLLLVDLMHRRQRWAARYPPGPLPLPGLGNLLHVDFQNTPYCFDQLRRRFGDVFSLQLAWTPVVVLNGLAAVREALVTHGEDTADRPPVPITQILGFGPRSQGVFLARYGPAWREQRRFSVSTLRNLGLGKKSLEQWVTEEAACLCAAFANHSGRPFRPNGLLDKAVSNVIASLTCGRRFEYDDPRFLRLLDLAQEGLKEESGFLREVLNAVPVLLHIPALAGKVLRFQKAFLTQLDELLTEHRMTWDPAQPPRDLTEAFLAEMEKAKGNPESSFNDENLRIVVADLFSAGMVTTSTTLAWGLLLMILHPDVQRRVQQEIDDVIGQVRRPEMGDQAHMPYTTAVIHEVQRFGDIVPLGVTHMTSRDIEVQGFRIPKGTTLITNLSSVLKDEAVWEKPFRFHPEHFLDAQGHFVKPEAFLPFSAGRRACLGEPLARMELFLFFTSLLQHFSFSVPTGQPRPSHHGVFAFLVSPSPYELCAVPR
Sequence of Cytochrome P450 3A4 (Homo sapiens) (P08684 whole entry, looked up): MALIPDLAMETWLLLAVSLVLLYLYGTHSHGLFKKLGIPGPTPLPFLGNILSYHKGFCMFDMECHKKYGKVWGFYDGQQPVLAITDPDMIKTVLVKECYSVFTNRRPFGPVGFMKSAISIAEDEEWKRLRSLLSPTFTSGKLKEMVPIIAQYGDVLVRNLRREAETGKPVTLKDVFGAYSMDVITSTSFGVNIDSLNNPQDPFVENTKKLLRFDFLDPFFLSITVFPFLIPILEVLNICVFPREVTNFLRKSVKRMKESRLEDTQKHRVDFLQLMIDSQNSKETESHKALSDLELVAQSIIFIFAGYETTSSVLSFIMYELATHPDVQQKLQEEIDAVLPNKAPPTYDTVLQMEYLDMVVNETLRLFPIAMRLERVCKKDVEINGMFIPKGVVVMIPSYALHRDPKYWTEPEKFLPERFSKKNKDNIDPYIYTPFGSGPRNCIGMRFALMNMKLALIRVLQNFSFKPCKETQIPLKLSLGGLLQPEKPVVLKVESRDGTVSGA
Sequence of Cytochrome P450 2C19 (Homo sapiens) (P33261 whole entry, looked up): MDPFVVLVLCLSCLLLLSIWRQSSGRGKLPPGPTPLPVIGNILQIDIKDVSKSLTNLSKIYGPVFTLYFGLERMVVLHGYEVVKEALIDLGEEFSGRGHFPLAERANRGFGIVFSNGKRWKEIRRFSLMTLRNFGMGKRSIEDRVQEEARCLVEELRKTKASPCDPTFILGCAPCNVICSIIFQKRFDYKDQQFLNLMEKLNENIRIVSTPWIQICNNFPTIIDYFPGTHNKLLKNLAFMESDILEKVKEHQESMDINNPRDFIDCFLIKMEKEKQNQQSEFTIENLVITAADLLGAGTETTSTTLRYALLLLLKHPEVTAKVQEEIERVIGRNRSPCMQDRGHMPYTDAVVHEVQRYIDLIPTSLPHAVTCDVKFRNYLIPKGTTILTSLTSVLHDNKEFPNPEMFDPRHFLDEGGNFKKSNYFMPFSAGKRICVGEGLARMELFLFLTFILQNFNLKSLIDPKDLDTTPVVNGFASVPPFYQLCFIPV

Cc1noc(C)c1C(=O)N1CCC2(CCCN(Cc3nccs3)C2)CC1
14.6%: max response [10, 16]
22.3%: max response [10, 17]
inactive: Potency [1] > 11.4 µM | activity change, negative = inhibition [2] -7.07% | Potency [3] | activity change, negative = inhibition [4] -16.6% | activity, negative = inhibition [5] -1.5% | Potency [6] > 46 µM | outcome [7] | Potency [8] | Potency [9] | activity change, negative = inhibition [10] 5.37% | Potency [11]

O=C(c1csnn1)N1CCC2(CC1)CN(C(c1ccccc1)c1ccccc1)C2
18.7%: max response [10, 16]
24.2%: max response [10, 17]
active: Potency [9] 10 µM
inactive: Potency [1] > 11.4 µM | activity change, negative = inhibition [2] 3.92% | Potency [3] | activity change, negative = inhibition [4] -2.37% | activity, negative = inhibition [5] -0.642% | Potency [6] > 46 µM | outcome [7] | Potency [8] | activity change, negative = inhibition [10] 3.78% | Potency [11]

FC(F)(F)c1cc(CN2CCCC3(CCNCC3)C2)cc(C(F)(F)F)c1
inactive: Potency [1] > 11.4 µM | activity change, negative = inhibition [2] 2.64% | Potency [3] | activity change, negative = inhibition [4] -4.7% | activity, negative = inhibition [5] 1.59% | Potency [6] > 46 µM | outcome [7] | Potency [8] | Potency [9] | activity change, negative = inhibition [10] 0.357% | Potency [11]
active: Potency [12] 7.94 µM
2.14%: max response [10, 17]
-0.613%: max response [10, 16]

COc1ccc(C(=O)N2CCC3(CC2)CN(Cc2ccc(C#N)cc2)C3)cc1
11.7%: max response [10, 17]
inactive: Potency [1] > 11.4 µM | activity change, negative = inhibition [2] 11% | Potency [3] | activity change, negative = inhibition [4] -0.922% | activity, negative = inhibition [5] 8.44% | Potency [6] > 46 µM | outcome [7] | Potency [8] | Potency [9] | activity change, negative = inhibition [10] -3% | Potency [11]
13.1%: max response [10, 16]

O=S(=O)(c1ccccc1)N1CCC2(CCCN(c3ncccn3)C2)CC1
active: Potency [3] 15.8 µM | Potency [13] 0.398 µM
-5.51%: max response [10, 16]
inactive: Potency [1] > 11.4 µM | activity change, negative = inhibition [2] 0.46% | activity change, negative = inhibition [4] 5.51% | activity, negative = inhibition [5] -0.568% | Potency [6] > 46 µM | outcome [7] | Potency [8] | Potency [9] | activity change, negative = inhibition [10] 7.3% | Potency [11]
5.88%: max response [10, 17]

O=C(c1csnn1)N1CCC[C@@]2(CCN(Cc3nccs3)C2)C1
15.7%: max response [10, 16]
active: Potency [14] 5.01 µM
25.3%: max response [10, 17]
inactive: Potency [1] > 11.4 µM | activity change, negative = inhibition [2] 2.1% | Potency [3] | activity change, negative = inhibition [4] 2.26% | activity, negative = inhibition [5] -2.25% | Potency [6] > 46 µM | outcome [7] | Potency [8] | Potency [9] | activation [15] -0.307% | activity change, negative = inhibition [10] 6.67% | Potency [11]

CS(=O)(=O)N1CCC2(CC1)CN(C(=O)Nc1cccc(C#N)c1)C2
4.56%: max response [10, 16]
inactive: Potency [1] > 11.4 µM | activity change, negative = inhibition [2] -6.48% | Potency [3] | activity change, negative = inhibition [4] 14.4% | activity, negative = inhibition [5] -5.8% | Potency [6] > 46 µM | outcome [7] | Potency [8] | Potency [9] | activity change, negative = inhibition [10] 1.36% | Potency [11]
8.61%: max response [10, 17]

CC(=O)N1CCC2(CC1)CCN(C(=O)Nc1cccc(F)c1)CC2
11%: max response [10, 16]
active: Potency [14] 3.16 µM
16.9%: max response [10, 17]
inactive: Potency [1] > 11.4 µM | activity change, negative = inhibition [2] -10.4% | Potency [3] | activity change, negative = inhibition [4] 8.58% | activity, negative = inhibition [5] -7.06% | Potency [6] > 46 µM | outcome [7] | Potency [8] | activity change, negative = inhibition [10] 3% | Potency [11]

COC(=O)N1CCC2(CCCN(Cc3ccccc3OC)C2)CC1
15.9%: max response [10, 17]
15.3%: max response [10, 16]
active: activity change, negative = inhibition [4] -73.7% | Potency [14] 3.16 µM
inactive: Potency [1] > 11.4 µM | activity change, negative = inhibition [2] -7.44% | Potency [3] | activity, negative = inhibition [5] -10.7% | Potency [6] > 46 µM | outcome [7] | Potency [8] | Potency [9] | activity change, negative = inhibition [10] -2.47% | Potency [11]

CC(C)CN1CC[C@@]2(CCCN(C(=O)c3csnn3)C2)C1
inactive: Potency [1] > 11.4 µM | activity change, negative = inhibition [2] -0.149% | Potency [3] | activity change, negative = inhibition [4] -1.84% | activity, negative = inhibition [5] 5.64% | Potency [6] > 46 µM | outcome [7] | Potency [8] | Potency [9] | activity change, negative = inhibition [10] 1.65% | Potency [11]
2.01%: max response [10, 17]
active: Potency [14] 0.501 µM
-1.75%: max response [10, 16]

O=C(c1ccco1)N1CCC2(CC1)CN(Cc1cc(C(F)(F)F)cc(C(F)(F)F)c1)C2
inactive: Potency [1] > 11.4 µM | activity change, negative = inhibition [2] 5.99% | Potency [3] | activity change, negative = inhibition [4] 15.6% | activity, negative = inhibition [5] 2.41% | Potency [6] > 46 µM | outcome [7] | Potency [8] | activity change, negative = inhibition [10] -5.85% | Potency [11]
7.42%: max response [10, 17]
13.1%: max response [10, 16]
active: Potency [14] 6.31 µM

COc1ccc(NC(=O)N2CC[C@@]3(CCCN(C(=O)c4cnccn4)C3)C2)cc1
9.8%: max response [10, 17]
inactive: Potency [1] > 11.4 µM | activity change, negative = inhibition [2] -10.4% | Potency [3] | activity change, negative = inhibition [4] -2.83% | activity, negative = inhibition [5] 6.32% | Potency [6] > 46 µM | outcome [7] | Potency [8] | Potency [9] | Potency [14] | activity change, negative = inhibition [10] 4.73% | Potency [11]
2.35%: max response [10, 16]
